Source: PubChem (several laboratories)
pPAFAH FP inh: inhibitors of human plasma PAF acetylhydrolase (pPAFAH); Q13093; recombinant pPAFAH, FP-rhodamine probe fluorescence polarization; inhibition, % at 3.39 µM; 1.5% of 330,000 active; AID 463082;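 active = inhibition above the mean inhibition across the screen plus 3 SD, cut at about 25% in these data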;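 also: inhibitors block binding of the rhodamine activity-based probe so polarization drops; 0% = enzyme with DMSO and 100% = wells lacking pPAFAH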
Target sequence (Q13093 whole entry, looked up): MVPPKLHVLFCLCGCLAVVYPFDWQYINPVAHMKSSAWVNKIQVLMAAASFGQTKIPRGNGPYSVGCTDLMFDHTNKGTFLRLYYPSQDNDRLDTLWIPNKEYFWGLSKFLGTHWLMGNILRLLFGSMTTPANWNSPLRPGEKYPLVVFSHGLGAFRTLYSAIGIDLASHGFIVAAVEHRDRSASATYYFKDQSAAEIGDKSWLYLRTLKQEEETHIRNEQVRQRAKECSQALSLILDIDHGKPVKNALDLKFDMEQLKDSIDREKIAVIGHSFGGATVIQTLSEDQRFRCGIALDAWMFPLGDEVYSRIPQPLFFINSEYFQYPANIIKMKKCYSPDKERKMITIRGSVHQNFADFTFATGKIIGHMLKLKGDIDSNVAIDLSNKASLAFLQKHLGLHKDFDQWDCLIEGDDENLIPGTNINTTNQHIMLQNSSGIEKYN
Pemphigus Ab inh: inhibitors of pemphigus antibody binding to human desmoglein-3 | 0.48% of 310,000 active | P32926 | AID 588358 | binding (percent of control), % at 10 µM | DSG3-coupled beads, scFv-anti-DSG3-GFP binding, flow cytometry; active compounds read low;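 active = binding more than 3 SD below its plate's average and above zero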;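 also: hits lower antibody fragment binding to DSG3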
PAFAH2 inh: inhibitors of human PAFAH2. Q99487. recombinant PAFAH2, FP-rhodamine activity probe, fluorescence polarization. inhibition, % at 3.39 µM. 0.99% of 340,000 active. AID 492956;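 active = inhibition above the mean over all tested compounds plus 3 SD, cut at about 30% in these data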;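 also: inhibitors block probe labeling of enzyme so polarization drops; 0% = enzyme with DMSO and 100% = wells lacking PAFAH2 protein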
PAFAH1B3 FP inh: PAFAH1B3 (human) inhibition; Q15102; recombinant PAFAH1B3, FP-rhodamine probe, fluorescence polarization; inhibition, % at 3.39 µM; 0.28% of 340,000 active;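 active = inhibition above the screen-wide average of all tested compounds plus 3 SD, cut at about 25% in these data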;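 also: 0% = enzyme with DMSO only and 100% = wells lacking PAFAH1B3 protein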
PfM18AAP inh-1: PfM18AAP enzyme inhibition; 1.2% of 290,000 active; inhibition, % at 7.35 µM; recombinant PfM18AAP, H-Glu-NHMec fluorogenic cleavage;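 active = inhibition above the campaign mean inhibition over all tested compounds plus 3 SD, cut at about 28% in these data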;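 also: 0% = plate median of test compound wells and 100% = 2 mM ZnCl2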
PAFAH1B2 inh: inhibitors of human PAFAH1B2; P68402; AID 492953; recombinant PAFAH1B2, FP-rhodamine activity probe, fluorescence polarization; inhibition, % at 3.39 µM; 1.2% of 340,000 active;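 active = inhibition above the mean of all tested compounds plus 3 SD, cut at about 24% in these data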;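 also: 0% = enzyme with DMSO and 100% = wells lacking PAFAH1B2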
PfM18AAP inh-2: confirmation of Plasmodium falciparum M18 aspartyl aminopeptidase inhibitors | shares compounds with PfM18AAP inh-1 | recombinant PfM18AAP, H-Glu-NHMec fluorogenic cleavage | inhibition, % at 7.35 µM | 28% of 2,400 active | AID 2170;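 active = mean inhibition over replicate wells above the hit cutoff set for the earlier primary screen, cut at about 29% in these data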;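 also: 0% = median of test compound wells and 100% = 2 mM ZnCl2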
CTSL1 confirm: Cathepsin L (human) inhibition, confirmation; shares compounds with PfM18AAP inh-1; purified cathepsin L1, Z-Leu-Arg-MCA fluorescence; inhibition, % at 5.96 µM; 2,400 tested, under 10 active; AID 2178;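 active = average inhibition across replicates above the hit cutoff set in the earlier primary screen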;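 also: 0% = median of test compound wells and 100% = Z-Phe-Ala-diazomethylketone 1 µM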
* = called active by the depositor; ? = inconclusive; . = no result given. Shown are actives, neighbours in structure and some others; about 3.8% of the full set was active somewhere.

SMILES | pPAFAH FP inh | Pemphigus Ab inh | PAFAH2 inh | PAFAH1B3 FP inh | PfM18AAP inh-1 | PAFAH1B2 inh | PfM18AAP inh-2 | CTSL1 confirm
COc1ccc(C(=O)Nc2ccc(/C(C)=N/NC(=O)c3ccccc3O)cc2)cc1OC | 4.6 | 95.0 | 3.2 | 0.1 | 36.7* | -3.7 | -52.4 | 8.6
O=C(Nc1ccccc1O)c1ccccc1O | -8.5 | 93.9 | -7.3 | 4.8 | 34.0* | 4.0 | 29.3* | -5.0
Cc1ccc(CNS(=O)(=O)c2ccc3c(c2)n(C)c(=O)n3C)cc1 | -1.3 | 111.8 | -0.1 | 7.4 | 0.8 | 6.1 | . | .
COc1ccc(NC(=O)N(C)C[C@H]2Oc3ccc(NC(=O)CCN4CCOCC4)cc3C(=O)N([C@@H](C)CO)C[C@H]2C)cc1 | 3.2 | 101.0 | 1.4 | 3.1 | . | 8.9 | . | .
CN1CCc2cccc3c2[C@@H]1Cc1ccc(O)c(O)c1-3 | 23.2 | 93.2 | 7.7 | 17.4 | 36.4* | 1.1 | 78.5* | 2.6
Cc1cccc(NC(=S)N2CCC(NC(=O)C3CCCCC3)CC2)c1 | -4.0 | 100.2 | -12.6 | -3.8 | 4.0 | 3.9 | . | .
Cn1nc(C(=O)NNC(=O)COc2ccccc2)c2ccccc2c1=O | 3.6 | 96.9 | 4.3 | 17.7 | 43.7* | -1.0 | 31.9* | -4.4
O=C(/C=C/c1cccc(F)c1)OCC(=O)N1CCc2ccccc21 | 5.1 | 104.1 | 23.3 | 9.8 | . | 7.6 | . | .
Cc1ccnc(NC(=O)COc2ccc3c(c2)CCC3)c1 | -1.2 | 95.1 | -4.0 | -5.2 | . | 5.6 | . | .
NC(=O)NNc1cccc(Cl)n1 | 7.8 | 82.6 | -1.1 | 2.5 | 47.0* | 2.5 | 7.9 | 1.2
CC(=O)N1CCN(c2ccc(NCc3ccco3)cc2)CC1 | 9.4 | 103.8 | 1.0 | 3.5 | . | -3.4 | . | .
COc1ccc(CC(=O)N(C)C2CCCCC2)cc1S(=O)(=O)N1CCOCC1 | -0.7 | 94.6 | -0.7 | 10.4 | -7.1 | 2.1 | . | .
O=C1C(Cl)=C(NCCCO)C(=O)c2ccccc21 | 0.4 | . | 0.6 | 12.4 | 7.5 | 7.2 | . | .
O=C(CSC1=NCCN1)C1COc2ccccc2O1 (centres undefined) | 7.1 | 100.0 | -0.3 | 9.8 | 41.8* | 1.4 | -37.2 | 0.0
CCOC(=O)c1[nH]c2c(c1-c1ccccc1)C(=O)CC(c1ccc(OC)c(OC)c1)C2 (centres undefined) | 2.4 | 105.0 | 0.9 | -0.1 | 2.1 | 3.0 | . | .
COc1cccc(C(NC(=O)c2ccccc2F)NC(=O)c2ccccc2F)c1 | 3.2 | ? | -4.2 | 5.2 | -0.2 | 0.9 | . | .
Cn1c(CNC(=O)c2cccs2)n[nH]c1=S | 0.0 | 85.3 | 8.2 | 0.0 | 18.7 | 0.6 | . | .
COC(=O)c1cc([N+](=O)[O-])c(-n2cncn2)c([N+](=O)[O-])c1 | . | 99.5 | -0.8 | 1.2 | 83.1* | -5.1 | 43.7* | -4.5
CC1(C)Cc2c(c(N3CCOCC3)nc3sc(C(=O)Nc4ccc(Cl)cc4)c(N)c23)CO1 | 3.4 | 100.4 | 4.2 | 3.5 | 40.0* | -1.6 | 0.2 | -7.3
N#Cc1c(NC(=O)CSc2ccccn2)oc(-c2ccccc2)c1-c1ccccc1 | 1.6 | 109.0 | -10.4 | -7.7 | 50.3* | 5.8 | -36.7 | 2.2
O=C(O)c1cc(S(=O)(=O)O)cc(Nc2c3ccccc3nc3ccccc23)c1O | 5.8 | 98.3 | 3.1 | 4.6 | 35.3* | 5.6 | -26.9 | 0.4
COc1ccc(CCNC2=C(Cl)C(=O)N(CCc3ccccc3)C2=O)cc1OC | 5.3 | 102.5 | 2.8 | 3.4 | 14.9 | 1.0 | . | .
COc1cc(/C=C/C(=O)O)cc(OC)c1OC | 2.6 | . | -3.9 | 3.0 | -4.5 | -3.8 | . | .
Cc1ccccc1-n1sc2cc(F)ccc2c1=O | 6.2 | 68.7* | 5.0 | 1.7 | 69.5* | 2.7 | 64.2* | -6.5
Cc1ccc(-c2c[n+](Cc3ccc(Cl)cc3)c3n2CCC3)cc1 | 5.4 | 110.9 | -4.1 | 5.2 | -7.6 | 3.9 | . | .
O=C(COC(=O)c1cccc(-n2cnnn2)c1)c1ccccc1 | 6.5 | . | 2.4 | 1.6 | 2.5 | -3.5 | . | .
O=C(COC(=O)c1ccc(Br)o1)NCC1CCCCC1 | 7.6 | 99.0 | -4.8 | 5.2 | . | 5.0 | . | .
